Where a name gives a salt, the structure may show the parent alone. ± gives the standard deviation of the averaged measurements.

Common to all, as to assay: growth (OD600 after 10 h); higher = more growth (less inhibition)
The test system of assay [1] is E. coli TESEC Alr+ wild-type control. The conditions noted are these: compound 0.1 mM; raw OD600 reference: median of DMSO wells 0.241, cell-free background 0.041. Here is the method:
(§1)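 TESEC Mtb Alr E. coli, or the Alr+ wild-type control, in 384-well plates with Prestwick library compounds at 0.1 mM and 1% DMSO, across arabinose induction levels of 1E3 to 1E7 nM. Growth is read as OD600 after 10 h at 37 °C in triplicate biological replicates.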

For assay [2], the system named is E. coli TESEC Mtb Alr. Particulars: compound 0.1 mM. Here is the method: as §1
The next assay concerns E. coli TESEC Mtb Asd. Particulars: compound 0.1 mM. The procedure:
(§2)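 TESEC E. coli strains in which the native enzyme is deleted and replaced by arabinose-inducible Mtb Asd, DapB, CysH or TrpD, each grown in its selective medium. Strains were screened against the Prestwick library at 0.1 mM and 1% DMSO in 384-well format at low and high arabinose induction. Growth is read as OD600 after 10 h in triplicate.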

The subject of another assay is E. coli TESEC Mtb DapB. Particulars: compound 0.1 mM. The procedure: as §2
The test system of assay [3] is E. coli TESEC Mtb Alr. The conditions noted are these: compound 0.1 mM. The procedure:
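TESEC Mtb Alr E. coli (ΔaraC ΔtolC ΔentC Δalr ΔdadX, arabinose-inducible Mtb Alr) or the Alr+ wild-type control strain, grown in defined M9-fructose medium without D-alanine in 96-well plates with Prestwick library compounds at 0.1 mM and 1% DMSO. Low Alr induction is 0.1 µM arabinose and high induction is 10 mM arabinose.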
The source holds these as a separate data set.

Setting [4] is: arabinose 1000 nM, raw OD600 reference: median of DMSO wells 0.294, cell-free background 0.041.
The mark [5] stands for this setting: arabinose 10000 nM, raw OD600 reference: median of DMSO wells 0.264, cell-free background 0.041.
Setting [6] is: arabinose 100000 nM, raw OD600 reference: median of DMSO wells 0.201, cell-free background 0.041.
The mark [7] stands for this setting: arabinose 1000000 nM, raw OD600 reference: median of DMSO wells 0.193, cell-free background 0.041.
Where [8] appears, read: arabinose 10000000 nM, raw OD600 reference: median of DMSO wells 0.146, cell-free background 0.041.
Where [9] appears, read: arabinose induction (level): High, raw OD600 reference: median of DMSO wells 0.331, cell-free background 0.041.
[10] abbreviates: arabinose induction (level): Low, raw OD600 reference: median of DMSO wells 0.417, cell-free background 0.041.
[11] abbreviates: arabinose induction (level): High, raw OD600 reference: median of DMSO wells […], cell-free background 0.041.
Where [12] appears, read: arabinose induction (level): Low, raw OD600 reference: median of DMSO wells 0.227, cell-free background 0.041.
Where [13] appears, read: arabinose 100 nM, raw OD600 reference: median of DMSO wells 0.413, cell-free background 0.052.
Where [14] appears, read: arabinose 10000000 nM, raw OD600 reference: median of DMSO wells […], cell-free background 0.052.

As to `CCC(Cc1c(I)cc(I)c(N)c1I)C(=O)O` (configuration not stated) [Iopanoic acid], the growth in assay [1] was found to be 0.0835 ± 0.0044; with E. coli TESEC Mtb Alr [2] (setting [4]) it was 0.0987 ± 0.0055; with E. coli TESEC Mtb Alr [2] (setting [5]) it was 0.0635 ± 0.0046; in the assay with E. coli TESEC Mtb Alr [2] (setting [6]), 0.097 ± 0.003; in the assay on E. coli TESEC Mtb Alr [2] (setting [7]), 0.0566 ± 0.001; in the assay with E. coli TESEC Mtb Alr [2] (setting [8]) it was 0.0777 ± 0.0027. Also, the growth was found to be 0.114 ± 0.0023 in the assay with E. coli TESEC Mtb Asd (setting [9]); 0.0943 ± 0.0055 in the assay with E. coli TESEC Mtb Asd (setting [10]); 0.148 ± 0.005 with E. coli TESEC Mtb DapB (setting [11]); 0.177 ± 0.005 in the assay with E. coli TESEC Mtb DapB (setting [12]); 0.339 ± 0.018 with E. coli TESEC Mtb Alr [3] (setting [13]); 0.0809 ± 0.0061 with E. coli TESEC Mtb Alr [3] (setting [14]).

Regarding `CN1CCN(C(c2ccccc2)c2ccc(Cl)cc2)CC1` (configuration not stated) [Chlorcyclizine hydrochloride], the growth in assay [1] came to 0.179 ± 0.0072; in the assay on E. coli TESEC Mtb Alr [2] (setting [4]), 0.215 ± 0.021; in the assay on E. coli TESEC Mtb Alr [2] (setting [5]), 0.174 ± 0.021; with E. coli TESEC Mtb Alr [2] (setting [6]), 0.178 ± 0.0045; in the assay with E. coli TESEC Mtb Alr [2] (setting [7]), 0.07137 ± 0.00015; with E. coli TESEC Mtb Alr [2] (setting [8]), 0.1236 ± 0.00055. For the same compound, the growth in the assay with E. coli TESEC Mtb Asd (setting [9]) was found to be 0.149 ± 0.0065; in the assay on E. coli TESEC Mtb Asd (setting [10]), 0.221 ± 0.0041; in the assay with E. coli TESEC Mtb DapB (setting [11]), 0.205 ± 0.014; in the assay with E. coli TESEC Mtb DapB (setting [12]) it was 0.261 ± 0.032; in the assay with E. coli TESEC Mtb Alr [3] (setting [13]), 0.4163 ± 0.0041; with E. coli TESEC Mtb Alr [3] (setting [14]), 0.222 ± 0.033.

Consider `Cc1ncc([N+](=O)[O-])n1CC(C)O` (configuration not stated) [Secnidazole], for which the growth in assay [1] came out at 0.2401 ± 0.001; in the assay on E. coli TESEC Mtb Alr [2] (setting [4]) it was 0.304 ± 0.012; in the assay on E. coli TESEC Mtb Alr [2] (setting [5]) it was 0.272 ± 0.015; in the assay with E. coli TESEC Mtb Alr [2] (setting [6]), 0.201 ± 0.0071; with E. coli TESEC Mtb Alr [2] (setting [7]) it was 0.188 ± 0.0085; with E. coli TESEC Mtb Alr [2] (setting [8]) it was 0.137 ± 0.0015. The growth in the assay on E. coli TESEC Mtb Asd (setting [9]) is 0.369 ± 0.026; with E. coli TESEC Mtb Asd (setting [10]), 0.466 ± 0.031; in the assay with E. coli TESEC Mtb DapB (setting [11]), 0.2001 ± 0.001; with E. coli TESEC Mtb DapB (setting [12]) it was 0.216 ± 0.024; with E. coli TESEC Mtb Alr [3] (setting [13]), 0.4049 ± 0.0029; in the assay on E. coli TESEC Mtb Alr [3] (setting [14]), 0.327 ± 0.0064.

In the case of `Cc1ccc(NC(=O)c2ccc(CN3CCN(C)CC3)cc2)cc1Nc1nccc(-c2cccnc2)n1` [Imatinib], the growth worked out at 0.171 ± 0.0085 in assay [1]; 0.23 ± 0.0032 in the assay with E. coli TESEC Mtb Alr [2] (setting [4]); 0.241 ± 0.00089 with E. coli TESEC Mtb Alr [2] (setting [5]); 0.141 ± 0.009 in the assay on E. coli TESEC Mtb Alr [2] (setting [6]); 0.119 ± 0.0081 with E. coli TESEC Mtb Alr [2] (setting [7]); 0.161 ± 0.0024 in the assay with E. coli TESEC Mtb Alr [2] (setting [8]). For the same compound, the growth came out at 0.185 ± 0.02 in the assay on E. coli TESEC Mtb Asd (setting [9]); 0.334 ± 0.063 with E. coli TESEC Mtb Asd (setting [10]); 0.185 ± 0.011 in the assay on E. coli TESEC Mtb DapB (setting [11]); 0.217 ± 0.02 with E. coli TESEC Mtb DapB (setting [12]); 0.4192 ± 0.0028 with E. coli TESEC Mtb Alr [3] (setting [13]); 0.241 ± 0.018 in the assay on E. coli TESEC Mtb Alr [3] (setting [14]).

For the compound `Nc1nc(O)c2ncn(CCC(CO)CO)c2n1` [Penciclovir], the growth in assay [1] amounted to 0.25 ± 0.0069; with E. coli TESEC Mtb Alr [2] (setting [4]), 0.31 ± 0.013; in the assay on E. coli TESEC Mtb Alr [2] (setting [5]), 0.262 ± 0.0029; in the assay with E. coli TESEC Mtb Alr [2] (setting [6]), 0.24 ± 0.042; in the assay with E. coli TESEC Mtb Alr [2] (setting [7]), 0.18 ± 0.011; in the assay on E. coli TESEC Mtb Alr [2] (setting [8]) it was 0.1665 ± 0.0015. Also, the growth in the assay with E. coli TESEC Mtb Asd (setting [9]) was found to be 0.228 ± 0.033; with E. coli TESEC Mtb Asd (setting [10]), 0.329 ± 0.033; in the assay on E. coli TESEC Mtb DapB (setting [11]), 0.226 ± 0.013; in the assay on E. coli TESEC Mtb DapB (setting [12]) it was 0.244 ± 0.02; in the assay on E. coli TESEC Mtb Alr [3] (setting [13]), 0.411 ± 0.0086; in the assay with E. coli TESEC Mtb Alr [3] (setting [14]) it was 0.36 ± 0.021.

For `O=C1c2c(O)cccc2Cc2cccc(O)c21` [Anthralin], the growth amounted to 0.161 ± 0.0039 in assay [1]; 0.159 ± 0.018 in the assay with E. coli TESEC Mtb Alr [2] (setting [4]); 0.169 ± 0.017 in the assay with E. coli TESEC Mtb Alr [2] (setting [5]); 0.205 ± 0.0082 in the assay with E. coli TESEC Mtb Alr [2] (setting [6]); 0.151 ± 0.0087 in the assay with E. coli TESEC Mtb Alr [2] (setting [7]); 0.182 ± 0.0047 with E. coli TESEC Mtb Alr [2] (setting [8]). Further, the growth with E. coli TESEC Mtb Asd (setting [9]) was 0.22 ± 0.013; with E. coli TESEC Mtb Asd (setting [10]), 0.306 ± 0.13; in the assay on E. coli TESEC Mtb DapB (setting [11]), 0.246 ± 0.017; with E. coli TESEC Mtb DapB (setting [12]), 0.229 ± 0.051; with E. coli TESEC Mtb Alr [3] (setting [13]), 0.29 ± 0.034; with E. coli TESEC Mtb Alr [3] (setting [14]), 0.239 ± 0.03.
